Consider 36 compounds from PubChem BioAssay (NCATS).

SMILES strings stand for the structures. Results filed as inconclusive are left out. Active and inactive are the calls of the source. Unless noted, calls come from the whole dose curve.

The target in experiment [1] is Nuclear receptor subfamily 1 group I member 2 (Homo sapiens) (UniProt O75469). In words: Dual reporter qHTS for antagonist of Pregnane X Receptor (hPXR) against the NCATS DSHEA and TCM libraries: Luminescence Readout (AID 1920060; active = well fitted curve in the direction sought with a large enough effect;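 note: HepG2 cells carrying hPXR luciferase reporter stimulated with rifampicin at 2 µM; 0% is about no effect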). The gist of the method:
(§1)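 In antagonist mode, 2 uM rifampicin was added to hPXR-Luc HepG2 cells alongside test substances, incubated 24 h at 37 C; luminescence gave reporter activity, and CellTiter-Fluor fluorescence (405/540 nm) gave viability.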
For orientation: Quantitative high-throughput screening tests each substance at several concentrations.

Experiment [2] in a line: Dual reporter qHTS for antagonist of Pregnane X Receptor (hPXR) against the NCATS DSHEA and TCM libraries: Fluorescence Readout (AID 1920061; active = well fitted curve in the direction sought with a large enough effect; note: 0% is about no effect). The essentials: as §1
Experiment [3] is described as follows: qHTS drug screen for cell cycle checkpoint inhibitors in PARPi-resistant BRCA-mutant ovarian cancer cell lines. (AID 1963452). Note: potency is the fitted concentration of half-maximal effect. The settings on record: PEO1/OlaR viability, CellTiter-Glo luminescence, 96 h; for Z-AUC: stronger effect = lower value. The essentials:
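PEO1, PEO4 and PEO1/OlaR ovarian cancer cells, 600 per well, exposed 96 h at 37C to a dilution series. Viability read by CellTiter-Glo luminescence, normalized to DMSO and empty wells; activity summarized as Z-AUC.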

Setting [4] is: measured here: PEO1 parental Z-AUC.

Chain of Nuclear receptor subfamily 1 group I member 2 (Homo sapiens) (O75469 whole entry, looked up): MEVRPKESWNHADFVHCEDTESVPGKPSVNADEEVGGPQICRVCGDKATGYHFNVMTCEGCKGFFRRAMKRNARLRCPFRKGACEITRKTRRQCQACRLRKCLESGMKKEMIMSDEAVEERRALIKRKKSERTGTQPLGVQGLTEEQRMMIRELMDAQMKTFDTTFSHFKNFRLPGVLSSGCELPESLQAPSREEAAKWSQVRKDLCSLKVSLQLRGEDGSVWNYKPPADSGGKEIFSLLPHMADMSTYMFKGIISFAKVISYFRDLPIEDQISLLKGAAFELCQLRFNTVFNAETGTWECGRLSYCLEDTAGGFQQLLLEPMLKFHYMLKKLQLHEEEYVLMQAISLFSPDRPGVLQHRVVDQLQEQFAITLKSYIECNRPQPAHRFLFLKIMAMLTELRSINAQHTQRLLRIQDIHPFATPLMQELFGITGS

As for `O=c1cc(-c2ccc(O)cc2)oc2cc(O)cc(O)c12`, the call in experiment [1] and in experiment [2] was inactive. Also, the Z-AUC is 0.475 (inactive) in experiment [3], 0.649 in experiment [3] (setting [4]) and 0.805 in experiment [3] (measured here: PEO4 Z-AUC).

For the compound `N[C@@]1(C(=O)O)CS(=O)(=O)[C@H]2[C@H](C(=O)O)[C@H]21`, the Z-AUC in experiment [3] is -0.18 (inactive); in experiment [3] (setting [4]) it was 0.223; in experiment [3] (measured here: PEO4 Z-AUC) it was 0.235.

Regarding `Clc1cc(Cl)cc(CNc2ncncc2-c2ccc3c(c2)OCO3)c1`, the Z-AUC in experiment [3] was 0.335 (inactive); in experiment [3] (setting [4]), -0.24; in experiment [3] (measured here: PEO4 Z-AUC) it was -0.467.

Turning to `O=C(Nc1ccccc1Br)N[C@@H]1CCN(c2ccc(C(F)(F)F)cn2)C1`, the results for the Z-AUC in experiment [3], in experiment [3] (setting [4]) and in experiment [3] (measured here: PEO4 Z-AUC) were -0.871 (inactive), 0.714 and 0.446, respectively.

Take `CC(C)[C@H](CO)Nc1nc(Nc2ccc(C(=O)O)c(Cl)c2)c2ncn(C(C)C)c2n1`: the results for the Z-AUC in experiment [3], in experiment [3] (setting [4]) and in experiment [3] (measured here: PEO4 Z-AUC) were -0.776 (inactive), 0.263 and 0.0501, respectively.

For `COc1ccc2cc(-c3nc(-c4ccc(S(C)=O)cc4)[nH]c3-c3ccncc3)ccc2c1` (stereo not given), the Z-AUC in experiment [3] was -0.0857 (inactive); in experiment [3] (setting [4]) it was -0.107; in experiment [3] (measured here: PEO4 Z-AUC), -0.281.

Turning to `Clc1ccc(COC(Cn2ccnc2)c2ccc(Cl)cc2Cl)cc1` (stereo not given), the figures for the Z-AUC in experiment [3], in experiment [3] (setting [4]) and in experiment [3] (measured here: PEO4 Z-AUC) were 0.343 (inactive), 0.179 and 0.161, respectively.

In the case of `CC(=O)Nc1ccc([C@H](C)C(=O)Nc2ncc(C(C)C)s2)cc1`, the results for the Z-AUC in experiment [3], in experiment [3] (setting [4]) and in experiment [3] (measured here: PEO4 Z-AUC) were -0.905 (inactive), -1.74 and -1.22, respectively.

In the case of `COc1cc2ncnc(Nc3ccc(F)c(Cl)c3)c2cc1OCCCN1CCOCC1`, the Z-AUC was 0.988 (inactive) in experiment [3], 0.863 in experiment [3] (setting [4]) and 0.585 in experiment [3] (measured here: PEO4 Z-AUC).

Take `CC(C)(C(=O)NCC(F)(F)C(F)(F)F)C(=O)N[C@@H]1C(=O)Nc2ccccc2-c2ccccc21`: the Z-AUC in experiment [3] is 0.455 (inactive); in experiment [3] (setting [4]), 0.706; in experiment [3] (measured here: PEO4 Z-AUC) it was 0.383.

As to `CC(C)(C)C(=O)Oc1ccc2c(c1)nc(NC(=O)c1cccc([N+](=O)[O-])c1)n2CCCO`, the values for the Z-AUC in experiment [3], in experiment [3] (setting [4]) and in experiment [3] (measured here: PEO4 Z-AUC) were -0.205 (inactive), 0.0755 and -0.141, respectively.

On to `CCCCCNC(=O)N1CCC(CN(Cc2ccc(Cl)cc2)Cc2ccc([N+](=O)[O-])s2)C1` (stereo not given), for which the Z-AUC in experiment [3] was -0.865 (inactive); in experiment [3] (setting [4]), 0.128; in experiment [3] (measured here: PEO4 Z-AUC) it was -0.734.

`Cc1c(NC(=O)c2ccc(C(C)(C)C)cc2)cccc1-c1cn(C)c(=O)c(Nc2ccc(C(=O)N3CCOCC3)cc2)n1`: the Z-AUC in experiment [3] was 1.16 (inactive); in experiment [3] (setting [4]), 0.745; in experiment [3] (measured here: PEO4 Z-AUC), 0.879.

On to `COCCOC(=O)C1=C(C)NC2=C(C(=O)CC(c3ccccc3OC)C2)C1c1cccc(O)c1` (stereo not given), for which the figures for the Z-AUC in experiment [3], in experiment [3] (setting [4]) and in experiment [3] (measured here: PEO4 Z-AUC) were -0.198 (inactive), 0.425 and 0.517, respectively.

`CC(=O)OC1C(C)OC(Oc2c(-c3ccc(O)cc3)oc3cc(O)cc(O)c3c2=O)C(O)C1OC(C)=O` (stereo not given): the Z-AUC was -0.58 (inactive) in experiment [3], -0.801 in experiment [3] (setting [4]) and -0.512 in experiment [3] (measured here: PEO4 Z-AUC).

For the compound `N[C@H](CSC(c1ccccc1)(c1ccccc1)c1ccccc1)C(=O)O`, the Z-AUC in experiment [3] was 0.731 (inactive); in experiment [3] (setting [4]), 0.902; in experiment [3] (measured here: PEO4 Z-AUC) it was 0.85.

`CC1(C)CCC2=C(O1)c1ccccc1C(=O)C2=O`: the values for the Z-AUC in experiment [3], in experiment [3] (setting [4]) and in experiment [3] (measured here: PEO4 Z-AUC) were 0.0983 (inactive), -0.291 and 0.134, respectively.

On to `NC(=O)c1cccc(-c2cc(Nc3ccc(OC(F)(F)F)cc3)ncn2)c1`, for which the Z-AUC in experiment [3] was 1.26 (inactive); in experiment [3] (setting [4]), 0.548; in experiment [3] (measured here: PEO4 Z-AUC), 0.648.

Take `CC[C@@]1(O)C[C@H](O[C@H]2C[C@H](N(C)C)[C@H](O[C@H]3C[C@H](O)[C@H](O[C@H]4CCC(=O)[C@H](C)O4)[C@H](C)O3)[C@H](C)O2)c2c(cc3c(c2O)C(=O)c2c(O)cccc2C3=O)[C@@H]1C(=O)OC`: the Z-AUC is -0.814 (inactive) in experiment [3], -0.555 in experiment [3] (setting [4]) and -0.946 in experiment [3] (measured here: PEO4 Z-AUC).

On to `O=C(CCN1CCN(C(=O)OCc2cc(Cl)cc(Cl)c2)CC1)c1ccc2[nH]c(=O)oc2c1`, for which the results for the Z-AUC in experiment [3], in experiment [3] (setting [4]) and in experiment [3] (measured here: PEO4 Z-AUC) were 0.428 (inactive), 0.576 and 0.591, respectively.

Consider `COc1ccc(-c2coc3cc(O)cc(O)c3c2=O)cc1`, for which the values for the Z-AUC in experiment [3], in experiment [3] (setting [4]) and in experiment [3] (measured here: PEO4 Z-AUC) were 1.34 (inactive), 0.911 and 1.85, respectively.

As for `COc1ccc(-c2nc(N3CCOCC3)c3sc(CN(C)c4ncc(C(=O)NO)cn4)cc3n2)cn1`, the Potency in experiment [3] is 61.6 nM (active). Moreover, the Z-AUC in experiment [3] (setting [4]) was -1.63; in experiment [3] (measured here: PEO4 Z-AUC), -1.69.

In the case of `CS(=O)c1ccc(-c2nc(-c3ccc(F)cc3)c(-c3ccncc3)[nH]2)cc1` (stereo not given), the Z-AUC is 0.509 (inactive) in experiment [3], 0.495 in experiment [3] (setting [4]) and 0.786 in experiment [3] (measured here: PEO4 Z-AUC).

Take `COc1ccc(C2CC(c3ccccc3)=NN2c2ccc(S(N)(=O)=O)cc2)cc1` (stereo not given): the values for the Z-AUC in experiment [3], in experiment [3] (setting [4]) and in experiment [3] (measured here: PEO4 Z-AUC) were -0.424 (inactive), -0.864 and -0.548, respectively.

Turning to `COc1cc(NC(=O)c2ccc(-c3ccc(Cl)cc3)o2)cc(OC)c1`, the Z-AUC in experiment [3] is -0.479 (inactive); in experiment [3] (setting [4]) it was -0.389; in experiment [3] (measured here: PEO4 Z-AUC) it was -0.303.

Take `COc1ccc2c(Oc3ccc(NC(=O)c4c(C)n(CC(C)(C)O)n(-c5ccccc5)c4=O)cc3F)ccnc2c1`: the Z-AUC in experiment [3] was -0.152 (inactive); in experiment [3] (setting [4]) it was 0.199; in experiment [3] (measured here: PEO4 Z-AUC), 0.0396.

For `CN[C@@H](C)C(=O)N[C@H]1CN(C(=O)CC(C)C)CC[C@H]2CC[C@@H](C(=O)NC(c3ccccc3)c3ccccc3)N2C1=O`, the Z-AUC in experiment [3] is 0.77 (inactive); in experiment [3] (setting [4]), 0.371; in experiment [3] (measured here: PEO4 Z-AUC) it was -0.22.

For the compound `CC(C)n1cnc2c(NCCCCCCNC(=O)OC(C)(C)C)nc(NCCO)nc21`, the figures for the Z-AUC in experiment [3], in experiment [3] (setting [4]) and in experiment [3] (measured here: PEO4 Z-AUC) were 0.728 (inactive), 0.841 and 1.56, respectively.

Turning to `C=C1C(=O)[C@@]23C(CC[C@@H]1[C@H]2O)[C@@]12CO[C@]3(O)[C@@H](O)[C@@H]1C(C)(C)CC[C@@H]2O` (stereo not given in full), the Z-AUC was -0.857 (inactive) in experiment [3], -1.05 in experiment [3] (setting [4]) and -1.08 in experiment [3] (measured here: PEO4 Z-AUC).

With `COc1cccc([C@@H](C)NCCCc2ccccc2Cl)c1`, the Z-AUC was 0.861 (inactive) in experiment [3], 1.12 in experiment [3] (setting [4]) and 0.597 in experiment [3] (measured here: PEO4 Z-AUC).

Consider `Cc1ccc(C(C)(O)c2nc3ccccc3s2)c(C)c1` (stereo not given), for which the Z-AUC in experiment [3] is 0.398 (inactive); in experiment [3] (setting [4]), 0.537; in experiment [3] (measured here: PEO4 Z-AUC), 0.368.

For `Cc1ccc(C(=O)Nc2cccc(C(F)(F)F)c2)cc1Nc1nc(-c2cccnc2)nc2c1cnn2C`, the Z-AUC in experiment [3] was 0.462 (inactive); in experiment [3] (setting [4]), 0.182; in experiment [3] (measured here: PEO4 Z-AUC), 0.562.

As to `CCn1c(C(=O)N(C2CC2)C2CC2)cc2c3c(ncn3C)c(Nc3cc(C)n(C)n3)nc21`, the Z-AUC in experiment [3] is 0.749 (inactive); in experiment [3] (setting [4]), 1.24; in experiment [3] (measured here: PEO4 Z-AUC) it was 1.3.

For the compound `CC(C)C[C@H](CC(=O)O)C(=O)N[C@@H](Cc1c[nH]c2ccccc12)C(=O)N[C@@H](C)c1ccccc1`, the Z-AUC in experiment [3] was 1.58 (inactive); in experiment [3] (setting [4]) it was 1.54; in experiment [3] (measured here: PEO4 Z-AUC), 1.63.

Turning to `CCOC(=O)C1=C(N)Oc2ccc(Br)cc2C1C(C#N)C(=O)OCC` (stereo not given), the figures for the Z-AUC in experiment [3], in experiment [3] (setting [4]) and in experiment [3] (measured here: PEO4 Z-AUC) were 1.64 (inactive), 1.22 and 1.22, respectively.

Consider `Clc1ccc(CCC(Cn2ccnc2)Sc2c(Cl)cccc2Cl)cc1` (stereo not given), for which the results for the Z-AUC in experiment [3], in experiment [3] (setting [4]) and in experiment [3] (measured here: PEO4 Z-AUC) were 1.27 (inactive), 0.807 and 0.874, respectively.
